This is a sample that favours compounds with a hit; in the whole collection about 2.8% have one here.
Pol beta inh – blocks human DNA polymerase beta activity. P06746. Pol beta primer extension/strand displacement, fluorescence kinetic. Potency, µM (series often up to 114 µM), for the others: at the top dose activity change, negative = inhibition, hits mostly inhibitors. 340,000 compounds, 1.3% hits; also: potency is read from the fitted curve at half-maximal effect; % is scaled to controls: 0 for no effect and ±100 for the full control effect
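Kinetic readout of DNA synthesis with strand displacement by Pol beta. Compound and 10 nM enzyme sit 15 min at room temperature; 50 nM substrate starts the reaction, read immediately and at 10 min.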
PI5P4K alpha inh – blocks human PI5P4K alpha kinase activity | 330,000 compounds, 1.2% hits | max response, % | P48426 | AID 652105 | PI5P4Kalpha enzyme, ADP-Glo luminescence, 60 min; active compounds read low; active = max response of -50% or lower; inconclusive = between -30% and -50%; inactive = -30% or higher; also: value at the top dose of about 77 µM; % is scaled to controls: 0 for no effect and ±100 for the full control effect
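PI5P4Kalpha ADP-Glo assay; 5 microM ATP final; 60 min RT reaction; HEPES pH 7.4/EGTA/CHAPS, 5% DMSO; controls lacking substrate or enzyme; luminescent end-point.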
Pol kappa inh – blocks human DNA polymerase kappa activity; purified Pol kappa, fluorescent DNA synthesis assay, 10 min; Potency, µM (highest dose often 107 µM), inactives show top-dose activity, negative = inhibition, usual class: inhibitors; 400,000 compounds, 0.53% hits; AID 588579; also: potency is read from the fitted curve at half-maximal effect; % is scaled to controls: 0 for no effect and ±100 for the full control effect
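Pol kappa 10 nM + cpd, 15 min RT; start w/ substrate 50 nM final; fluorescence kinetic read, 0 and 10 min. Neg ctrl: buffer, no enzyme.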
POLH inh – inhibitors of human DNA polymerase eta | Q9Y253 | recombinant Pol eta, fluorescent DNA replication assay | Potency, µM (top dose mostly 114 µM), inactives show at the top dose activity change, negative = inhibition, usual class: inhibitors | 390,000 compounds, 1.2% hits; also: potency is read from the fitted curve at half-maximal effect; % is scaled to controls: 0 for no effect and ±100 for the full control effect
Target sequence (Q9Y253 whole entry, looked up): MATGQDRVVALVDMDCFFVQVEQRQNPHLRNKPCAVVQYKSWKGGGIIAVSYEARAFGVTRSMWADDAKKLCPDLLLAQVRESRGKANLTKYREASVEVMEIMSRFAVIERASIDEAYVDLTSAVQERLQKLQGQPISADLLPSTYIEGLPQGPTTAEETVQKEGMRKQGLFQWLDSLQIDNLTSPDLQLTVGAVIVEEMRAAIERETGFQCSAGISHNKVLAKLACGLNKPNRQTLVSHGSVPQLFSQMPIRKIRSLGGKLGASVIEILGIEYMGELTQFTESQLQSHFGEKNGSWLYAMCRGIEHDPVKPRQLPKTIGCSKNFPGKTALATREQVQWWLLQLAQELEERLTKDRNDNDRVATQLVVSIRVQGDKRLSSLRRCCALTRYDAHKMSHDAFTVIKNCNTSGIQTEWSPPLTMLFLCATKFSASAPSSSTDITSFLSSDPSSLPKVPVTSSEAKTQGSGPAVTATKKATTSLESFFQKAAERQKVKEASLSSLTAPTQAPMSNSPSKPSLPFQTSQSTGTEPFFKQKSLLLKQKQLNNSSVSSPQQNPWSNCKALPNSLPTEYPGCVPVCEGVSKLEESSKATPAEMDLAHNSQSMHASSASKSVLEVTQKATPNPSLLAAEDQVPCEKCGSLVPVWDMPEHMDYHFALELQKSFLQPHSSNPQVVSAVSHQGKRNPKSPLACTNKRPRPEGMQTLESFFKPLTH
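Pol eta (10 nM) was preincubated with compounds for 15 min at room temperature, after which fluorescent replication substrate (50 nM final) was added to start the reaction. Fluorescence was read kinetically at 0 and 10 min.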
POLI inh – inhibitors of human DNA polymerase iota; Q9UNA4; Pol iota fluorescent replication assay, 10 min; Potency, µM (series often up to 115 µM), for the others: top-dose activity, negative = inhibition, usual class: inhibitors; 390,000 compounds, 1% hits; AID 588590; also: potency is read from the fitted curve at half-maximal effect
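Fluorescent replication assay read twice, at 0 min and 10 min after adding 50 nM (final) substrate. Enzyme (10 nM) and compounds were first incubated 15 min at room temperature; enzyme-free buffer wells were negative controls.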
WRN helicase inh – blocks human WRN helicase | Q14191 | WRN helicase unwinding, fluorescent forked duplex, kinetic | Potency, µM (doses to about 114 µM), for the others: at the highest dose activity change, negative = inhibition, most hits filed as inhibitors | 360,000 compounds, 0.46% hits | AID 651768; also: potency is read from the fitted curve at half-maximal effect; % is scaled to controls: 0 for no effect and ±100 for the full control effect; nearly all actives have a fitted effect of over 55% in size
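WRN at 20 nM final preincubated with compound 15 min at room temperature; reaction started with 100 nM fluorophore/quencher forked duplex oligonucleotide and 2 mM ATP final. Unwinding followed kinetically by red fluorescence (ex 525, em 598 nm).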
PGK validate – TbPGK inhibition, hit validation. shares compounds with Pol kappa inh. TbPGK coupled GAPDH assay, Kinase-Glo luminescence. Potency, µM (top dose mostly 57.5 µM), for the others: at the highest dose activity change, negative = inhibition, actives largely listed as inhibitors. 500 compounds, 79% hits; also: potency is read from the fitted curve at half-maximal effect; % is scaled to controls: 0 for no effect and ±100 for the full control effect; nearly all actives have a fitted effect of over 65% in size
Pol iota confirm – Human Pol iota inhibitor confirmatory assay | 1,500 compounds, 77% hits | Potency, µM, most hits filed as inhibitors | Pol iota primer extension, TAMRA/BHQ fluorescence | shares compounds with Pol kappa inh; also: potency is read from the fitted curve at half-maximal effect
* = called active by the depositor; ? = inconclusive; nt = not tested or not shown; ! = not active in a repeat; [ ] = remark or other dose. Unless noted, calls follow the shape of the dose curve; as a rule, active = well fitted curve in the direction sought with a large enough effect; inconclusive = small, poorly fitted or top-dose-only effect, or another doubt; inactive = no such curve, though single readings can be large; an effect the other way counts as inactive or inconclusive.

SMILES	Pol beta inh	PI5P4K alpha inh	Pol kappa inh	POLH inh	POLI inh	WRN helicase inh	PGK validate	others
O=C(CNc1cccc2ccccc12)N/N=C/C=C/c1ccco1	8%	2	-7%	-19%	56%	-4%	nt
Cc1nc2cc(-c3ccccc3)sc2c(=O)n1N	11%	-72*	-5%	4%	38%	-30%	8.2µM*
O=C(/C=C/Nc1ccccc1Br)c1ccccn1	5%	-4	-5%	-15%	2%	-4%	?
COc1ccc(B(O)O)c(CN2CCN(C(=O)OC(C)(C)C)CC2)c1	nt	-9	-26%	-6%	?	-9%	?
CC1=C/C(=C(/c2cc(C)c(O)c(Br)c2)c2ccccc2S(=O)(=O)O)C=C(Br)C1=O	-27%	-65*	?	35µM*	?	?	18µM*
CCCCCCCC(=O)NNC(=O)Cc1ccccc1	0%	nt	4%	-2%	-21%	-7%	nt
CC1(C)Oc2ccc(C(=O)NNC(=O)Nc3ccccc3)cc2NC1=O	-14%	-3	-10%	4%	35%	-15%	nt
COCCCNC(=O)C[C@H]1C[C@H](C(=O)N2CCOCC2)[C@@]2(C)c3[nH]c4cc(CCC(=O)N(C)C)ccc4c3CCN2C1=O	nt	-6	1%	-11%	21%	-2%	nt
Cn1cccc1C(=O)OCc1cc(-c2ccco2)on1	nt	-7	-18%	1%	?	-1%	nt
Cc1nc2ccccc2c(C)c1CC(=O)N(C)CC(=O)Nc1cccc(F)c1	nt	-11	-13%	-11%	?	-13%	nt
COc1ccc(C(=O)NNC(=O)CN2CCC(n3nnc4cc(C(F)(F)F)ccc43)CC2)cc1	-1%	nt	0%	5%	15%	-1%	nt
CC(=O)N(c1ccc2ccccc2c1)C1SC(=O)N(c2cccc(C)c2)C1=O (stereo unspecified)	nt	nt	-1%	nt	18%	nt	nt
CCOC(=O)c1c(-c2ccccc2)oc2ccc(N(C(C)=O)S(=O)(=O)c3ccc(CC)cc3)cc12	-4%	nt	4%	-1%	16%	nt	nt
CCCS(=O)(=O)c1cnc(C2COc3ccccc3O2)nc1N (stereo unspecified)	1%	?	-17%	-7%	-9%	-3%	18µM*
O=C(COc1ccc2ccccc2c1)N1c2ccccc2Sc2ccccc21	-26%	nt	-11%	-15%	-17%[58.9 µM]	-15%	nt
Cc1ccc(Cl)cc1NC(=O)Nc1cn(CC(C)C)c(=O)c2ccccc12	7%	nt	-22%	22µM*	?	nt	3%
O=C(CNc1ccc(C(F)(F)F)cc1)Nc1cccc(S(=O)(=O)N2CCCCC2)c1	nt	6	nt	-19%	nt	-13%	nt
COc1cccc(-c2ccc3ncnc(NCCNC(C)=O)c3c2)c1	nt	nt	5%[60.1 µM]	nt	nt	nt	nt
O=C(Nc1ccc([N+](=O)[O-])cc1)c1ccccc1F	31%	9	0%[60.1 µM]	-11%	-4%	-4%	nt
CC1=C(C(=O)Nc2cccnc2)C(c2cccc(O)c2)n2nc(SCc3ccccc3)nc2N1 (stereo unspecified)	-18%	nt	-6%[60.1 µM]	?	79µM*	nt	nt	Pol iota confirm=?
Cc1ccc(S(=O)(=O)c2c(Nc3ccccc3)sc(C(=O)c3ccc4c(c3)OCO4)c2N)cc1	-1%	nt	-11%[60.1 µM]	3%	-10%	nt	nt
Cc1ccc(NC(=O)Cn2c(O)c(N=NC(=O)c3cc4ccccc4cc3O)c3ccccc32)cc1	?	?	-29%	?	?	-20%	nt
Cc1ccc(NC(=O)CSc2nc3ccccc3c3nc(CCn4c(C)nc5ccccc54)nn23)cc1F	?	nt	-11%[60.1 µM]	?	79µM*	nt	nt	Pol iota confirm=?
O=C1NC2(CCCCCC2)C(=O)N1Cc1c(F)cccc1Cl	50%	7	10%	-11%	30%	-2%[57.1 µM]	nt
O=C(O)C1OC(Oc2c(-c3ccc(O)c(O)c3)oc3cc(O)cc(O)c3c2=O)C(O)C(O)C1O (stereo unspecified)	8.9µM*	?	14µM*	6.3µM*	22µM*	?	10µM*
SMILES	Pol beta inh	PI5P4K alpha inh	Pol kappa inh	POLH inh	POLI inh	WRN helicase inh	PGK validate	others
N#CC(C#N)=C(N)/C(C#N)=C/c1cc(O)c(O)c(O)c1	nt	-67*	0.79µM*	?	?	?	nt	Pol iota confirm=47*
O=C(O)CCCCN1C(=O)/C(=C\c2ccc(OCc3ccccc3)c(OCc3ccccc3)c2)SC1=S	45µM*	0	?	20µM*	?	-8%[11.6 µM]	nt	Pol iota confirm=42*
COc1ccc(C(=O)O/N=C(\N)c2ccccc2)cc1	3%	?	-3%	-16%	51%	-5%	8.2µM*
Cn1c(C(=O)NC2CCCCC2)cc2sccc21	18%	nt	3%	-8%	18%	8%	?
COc1c(-c2coc3cc4c(cc3c2=O)CC(O)C(C)(C)O4)ccc2c1C=CC(C)(C)O2 (stereo unspecified)	nt	nt	-16%[60.1 µM]	nt	nt	nt	nt
CC(C)N1CCc2c(sc(NC(=O)C3CC3)c2-c2nc3ccccc3s2)C1	nt	nt	nt	nt	nt	nt	nt	Pol iota confirm=42*
COc1ccc(/C=N/Nc2nncc3ccccc23)cc1	-4%	-29	-7%	5%	-17%	-13%	18µM*
OC[C@@H]1CN(Cc2ccccc2)C[C@H](n2cnc3c(N4CCOCC4)ncnc32)O1	nt	-5	nt	nt	nt	-6%	nt
O=C(O)CCSc1nc2ccccc2s1	?	nt	0%	-10%	-16%[58.9 µM]	3%	nt
CC(C(=O)Nc1ccc(C(=O)O)c(O)c1)N1C(=O)/C(=C\c2ccco2)SC1=S (stereo unspecified)	?	?	0%	3.2µM*	?	40µM*	23µM*
N/C(=N/OC(=O)c1ccccc1Cl)c1nonc1N	37%	-24	-3%	-7%	27%	-5%	12µM*
O=CC(O)C1OC(=O)C(O)C1O (stereo unspecified)	nt	?	50µM*	7.9µM*	45µM*	-30%	3.3µM*
CC/C(=C\c1ccc(N(C)C)cc1)c1ccncc1	nt	0	-3%	-8%	-2%	1%	nt
COc1cc(/C=C(\C#N)C(=O)Nc2cccc(C(=O)O)c2)ccc1OCc1ccc(Cl)cc1	10µM*	-10	?	56µM*	?	-5%[11.6 µM]	nt	Pol iota confirm=?
c1ccc2nc(-c3nc4ccccc4o3)ccc2c1	0%	nt	-11%	-3%	16%	?	18µM*
Cc1cncn1CCc1nc2c3ccccc3nc(SCC(=O)Nc3ccc(F)cc3)n2n1	-11%	nt	-4%[60.1 µM]	-20%	33%	nt	-14%
